The list is not random: actives were taken first. Their share in the collection is about 4.2%.
GDH-TPI inh – GDH-TPI coupling enzyme inhibitors, primary screen, artefact control for M. tuberculosis FBA inhibitor project, biochemical, absorbance, full deck; GDH-TPI coupled enzyme counterscreen, NADH absorbance; inhibition, % at 4.8 µM; 1.2% of 360,000 active; AID 588335, 2011;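 further: 0% = DMSO wells and 100% = wells lacking the enzyme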
RecA splice inh – Mtb RecA intein splicing inhibitors, primary screen, biochemical, fluorescence, HTS; Protein RecA (Mycobacterium tuberculosis (strain ATCC 25618 / H37Rv)), P9WHJ3; inhibition, % (concentration not given with the values); 0.75% of 290,000 active; cell-free RecA intein splicing; in the data active means inhibition above about 30%;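 further: 0% = vehicle wells and 100% = reference inhibitor control wells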
FBA Mtb inh – Mtb FBA enzyme inhibitors, primary screen, biochemical, fluorescence, strain H37Rv; Fructose-bisphosphate aldolase (Mycobacterium tuberculosis (strain ATCC 25618 / H37Rv)), …; AID 588726, 2011; purified M. tuberculosis FBA, fluorescence read-out; 2.3% of 360,000 active; inhibition, % at 1 µM; in the data active means inhibition above about 27%;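 further: 0% = vehicle and 100% = reference inhibitor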
Target sequence (P9WQA3 whole entry, looked up): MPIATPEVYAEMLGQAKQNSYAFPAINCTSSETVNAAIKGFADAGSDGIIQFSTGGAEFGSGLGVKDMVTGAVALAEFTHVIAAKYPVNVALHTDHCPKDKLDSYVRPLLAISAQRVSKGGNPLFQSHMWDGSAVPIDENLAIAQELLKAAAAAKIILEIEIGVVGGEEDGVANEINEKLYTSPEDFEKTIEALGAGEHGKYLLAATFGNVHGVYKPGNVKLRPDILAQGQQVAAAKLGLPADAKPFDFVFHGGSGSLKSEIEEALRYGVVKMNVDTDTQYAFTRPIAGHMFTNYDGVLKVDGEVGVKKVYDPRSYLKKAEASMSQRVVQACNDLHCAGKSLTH
Mtb bLac sens – beta-lactam sensitization of Mtb H37Rv, H37Rv. M. tuberculosis H37Rv growth with meropenem, percent inhibition. AID 434955, 2010. inhibition, % at 25 µM. 0.27% of 330,000 active; call rule not given here;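 further: growth measured after seven days incubation then overnight dye step; 0% = bacteria only wells and 100% = bacteria with antibiotic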
CCHF vOTU inh-1 – CCHFV vOTU protease inhibitors, primary screen, biochemical, Pep-AMC substrate, fluorescence; Crimean-Congo hemorrhagic fever virus L polyprotein viral ovarian tumor (vOTU) protease …; inhibition, % at 11.5 µM; 0.55% of 370,000 active; AID 651958, 2012; further: 0% = vehicle wells with enzyme and 100% = no enzyme wells
CCHF vOTU inh-2 – CCHFV vOTU protease inhibitors, confirmation, biochemical, Pep-AMC substrate, fluorescence | shares compounds with CCHF vOTU inh-1 | Recombinant CCHFV vOTU | inhibition, % at 11.5 µM | 17% of 1,900 active
Numbers without * were called inactive; ? = inconclusive; / = no result given. Unless noted, no stated cut-off is given here; in the data, active means inhibition above about 30%; inactive means the rest.

SMILES	GDH-TPI inh	RecA splice inh	FBA Mtb inh	Mtb bLac sens	CCHF vOTU inh-1	CCHF vOTU inh-2
CCOC(=O)c1ccc(Nc2nc(C)cc(C)n2)cc1	-8	-9	1	2	-3	/
CC1=C(C(=O)N2CCOCC2)CC(CC(=O)NCCCCc2ccccc2)C(=O)N1Cc1ccc(C(C)(C)C)cc1 (stereo unspecified)	7	/	1	/	32*	1
C[C@H]1CCC(=O)N([C@H](COc2ccccc2)Cc2ccccc2)CC1	5	12	2	-1	31*	6
Cc1ccc(-n2c(SCC(=O)C(C)(C)C)nnc2-c2cccc(C)c2)cc1	/	/	/	/	6	/
CCOC(=O)N1CCN(C(=O)C[C@H]2C[C@@]3(C(=O)OC)C(=C[C@H](C(C)C)O[C@@H]3C3CC3)N(Cc3ccc4c(c3)OCO4)C2=O)CC1	/	/	/	/	9	/
COc1ccccc1N1C(=O)NC(=O)/C(=C/c2ccc([N+](=O)[O-])s2)C1=O	/	13	/	100	-7	/
Cn1c(SCC2CCC2)nnc1-c1ccco1	/	/	/	/	-1	/
CC(=O)C1=C(O)C(=O)N(c2ccc(S(N)(=O)=O)cc2)C1c1cccc([N+](=O)[O-])c1 (stereo unspecified)	23	-1	4	1	2	/
COc1ccc(OC)c(/C=N/NC2=NS(=O)(=O)c3ccccc32)c1	16	-3	1	-2	5	/
Cc1cc(C)c2nc(N3C(=O)C(O)=C(C(=O)c4ccco4)C3c3cccc(O)c3)sc2c1 (stereo unspecified)	8	/	1	-5	36*	-1
COc1cccc(Oc2ccc(S(=O)(=O)N3CCCC3)cc2[N+](=O)[O-])c1	6	0	-2	9	34*	-12
O=c1oc2ccccc2c(Nc2cc3ccccc3cc2O)c1[N+](=O)[O-]	17	0	0	0	30*	-10
N#Cc1c(-c2ccccc2)nc(SCc2cccc(Cl)c2)[nH]c1=O	-7	14	1	-9	32*	8
COC(=O)c1cc(NS(=O)(=O)c2ccc(N3CCC(C)CC3)c([N+](=O)[O-])c2)cc(C(=O)OC)c1	4	3	-3	1	34*	-4
CCOC(=O)CC1(C)Oc2ccccc2N1S(=O)(=O)c1ccc(C)cc1 (stereo unspecified)	/	/	/	/	30*	-23
Cc1sc2nc(SCc3nnc(-c4cccs4)o3)n(C3CCCC3)c(=O)c2c1C	10	4	-1	-5	31*	-2
COC(=O)[C@@]12CCCCC3=C1N(CCC3)C(=O)[C@H]2CC(=O)N1CCCCC1	/	/	/	/	-7	/
Cc1nc(-[n+]2nc(-c3ccncc3)nn2-c2ccccc2)sc1C	/	/	-2	/	44*	-4
COc1ccc(C(=O)c2c(-c3ccc(OC)cc3)oc3ccccc23)cc1	5	/	1	10	10	/
FC(F)(F)c1ccc(CNCCc2ccc3c(c2)OCO3)cc1	1	7	4	6	30*	-14
COC(=O)CCC(=O)OC1(C)C(=O)C2=CN(C(CO)CO)C(c3ccc(OC)cc3)=CC2=C(Br)C1=O (stereo unspecified)	/	-11	/	1	31*	18
CCN(C(=O)COC(=O)CCc1ccc(OC)cc1)c1c(N)n(Cc2ccccc2)c(=O)[nH]c1=O	-2	/	-1	/	5	/
CCc1ccccc1NC(=O)c1cc(C)nn1-c1ccccc1	/	/	/	/	-2	/
CC1=C(C(=O)N(C)C)CC(CC(=O)NC(c2ccccc2)c2ccccc2)C(=O)N1Cc1ccc(F)cc1 (stereo unspecified)	10	/	1	/	34*	-15
Cc1cccc(NC2=C(NCCO)C(=O)c3ccccc3C2=O)c1	2	22	-1	1	54*	16
SMILES	GDH-TPI inh	RecA splice inh	FBA Mtb inh	Mtb bLac sens	CCHF vOTU inh-1	CCHF vOTU inh-2
CCCCn1c(SCC(=O)NCc2ccco2)nc2ccccc2c1=O	3	-2	1	3	12	/
COc1ccccc1-n1c(CNC(=O)c2ccco2)n[nH]c1=S	-1	-1	-3	-4	5	/
CCCCOCCCNC(=O)C[C@H]1C[C@@]2(C(=O)OC)C(=C[C@H](C(C)(C)C)O[C@@H]2C)N(Cc2ccc3c(c2)OCO3)C1=O	/	/	/	/	37*	18
CC(C)(C)c1ccccc1NC(=O)Nc1nc(C(N)Cc2ccc(F)cc2)cs1 (stereo unspecified)	15	/	2	/	30*	-23
O=C(NCCc1ccccc1)OCc1cn(-c2ccc(F)c(F)c2)nn1	/	/	/	/	14	/
CN(CC(=O)Nc1ccc(Cl)c(C(F)(F)F)c1)C(=O)CC1Sc2ccccc2NC1=O (stereo unspecified)	0	-1	-1	44	33*	-16
O=C(Cc1ccc2c(c1)OCO2)NN=Cc1ccc([N+](=O)[O-])o1	28	/	4	100	32*	0
Cc1cc(C(F)(F)F)nc(SCc2ccc(C(=O)O)o2)n1	3	4	-2	-2	41*	-10
COC(=O)[C@]12C[C@H](CC(=O)NCCC(C)C)C(=O)N(CCc3ccc(OC)c(OC)c3)C1=C[C@H](C1CCCC1)O[C@@H]2C	/	/	/	/	10	/
S=C(Nc1ccc(Cl)cc1)Nc1cccc2cnccc12	3	6	1	68	58*	89*
Cc1cccc(N(CC(=O)NC2CCCCC2)C(=O)CCC(=O)Nc2ccccn2)c1	/	3	/	3	/	/
C(=NN=C(NN=Cc1cccs1)NN=Cc1cccs1)c1cccs1	44*	/	2	/	33*	2
Cc1ccc2nc(-c3ccc(F)cc3)c(Cc3ccsc3)n2c1	/	/	/	/	9	/
COc1ccccc1-n1c(C)nc2cc(C(=O)NCC3CCCO3)ccc21 (stereo unspecified)	2	4	1	?	-2	/
CN(CCO)C(=O)C(c1ccccc1)c1ccccc1	-9	0	2	3	-13	/
Cc1[nH]c2ccccc2c1/C=N/Nc1nncn1N	4	14	-1	3	113*	-1
COC(=O)[C@]12C[C@H](CC(=O)NCc3cccc(C(F)(F)F)c3)C(=O)N(Cc3ccccc3)C1=C[C@H](C(C)C)O[C@@H]2C1CC1	/	/	/	/	41*	-4
COc1cccc(-c2cc(NC=O)c3ncc(-c4cccc(C(=O)N(C)C)c4)n3c2)c1	2	/	2	/	31*	-11
O=C(c1cc(F)ccc1F)N(Cc1ccccn1)CC1CCCO1 (stereo unspecified)	/	/	/	/	-7	/
